aSyn 5UTR act = Activators via SNCA 5'UTR binding, MLPCN | alpha-synuclein 5'UTR reporter, activators screen | activity score, % (tested at 7.5 µM), hits read low | 300,000 compounds, 7.1% hits; in the data active = activity score below about -60%
The depositor's hits bear a star. The list is a sample of the results.

SMILES	aSyn 5UTR act
O=[N+]([O-])c1ccc(/C=N/N2CCCCC2)cc1	-128*
O=C(Nc1nc2ccccc2[nH]1)c1ccccc1F	108
N#Cc1cccc(-c2nnc(SCc3ccccc3C#N)o2)c1	-65*
Cc1oc2c(c1C(=O)NCc1cccnc1)C(=O)c1ccccc1C2=O	107
Cc1ccc(C(=O)/C=C/Nc2cccc(O)c2)cc1	-194*
O=C(Nc1ccccn1)c1sc2cc([N+](=O)[O-])ccc2c1Cl	-161*
Cc1ccc2cc(NC(=O)c3ccccc3C)ccc2n1	-195*
Cc1cc(C)n(-c2nc3ccccc3s2)n1	-168*
CC(=O)c1c(C)[nH]c(C(=O)Nc2cccc(S(=O)(=O)N(C)C)c2)c1C	-153*
COc1ccc(CCNC(=O)c2coc(=O)c(Br)c2)cc1	-63*
Cc1ccc2c(c1)sc[n+]2Cc1ccccc1	-256*
CCC(=O)Nc1cnc(NC(=O)c2cccc(F)c2)cc1C	-107*
O=C(O)C1CC(=O)N(c2ccc(OCc3ccccc3)cc2)C1 (stereo not drawn)	-66*
O=C(Nc1cccc(Cl)c1)Nc1nccs1	-159*
NC(=O)CSc1nc2sc(-c3ccccc3)cc2c(=O)n1N	-64*
Clc1ccccc1-c1nc(-c2ccccc2)n[nH]1	-214*
CCC(NC(=O)Nc1nnc(C(F)(F)F)s1)(C(F)(F)F)C(F)(F)F	109
Cc1ccsc1C(=O)N/N=C/C=C/c1ccccc1[N+](=O)[O-]	-138*
Cc1sc(NC(=O)c2sc3nc4c(C)cccc4cc3c2N)c(C#N)c1C	-119*
O=C(NC(=S)Nc1cccc(O)c1)c1ccco1	-131*
COc1c(C(=O)NNC(=O)c2ccccc2Cl)csc1Br	-85*
Cc1cccc(C(=O)NNC(=O)c2ccccc2O)c1	-76*
Fc1cccc2sc(Nc3nc4cc5c(cc4s3)OCO5)nc12	-222*
CS(=O)(=O)c1ccccc1C(=O)Nc1ccc(-c2nc3ccccc3o2)cc1	-185*
CCN=C1S/C(=C\c2cn(CC(=O)NCc3ccco3)c3ccccc23)C(=O)N1CC	65
SMILES	aSyn 5UTR act
O=C(Oc1ccc2cc(Br)ccc2c1)N1CCCCCC1	-169*
CCOc1ccc(/C=N/NC(=O)Nc2ccccc2)cc1	-120*
CC(C)(C)C(=O)/C(=C/c1ccc(Cl)cc1)n1cncn1	-173*
COc1ccc(/C=C/C(=O)Nc2ccccc2C(F)(F)F)cc1	-141*
Cc1nn(-c2ccccc2)c(N)c1-c1ccccc1	-72*
CC1Cc2cc(/C(O)=C3/C(=O)C(=O)N(Cc4ccco4)C3c3cccs3)ccc2O1 (stereo not drawn)	-82*
O=C(COc1ccc(Cl)cc1Cl)c1ccc[nH]1	-94*
CN(C)/C=C(\C#N)C(=O)Nc1ccccc1	-73*
CC1CCc2nc(NC(=O)C3COc4ccccc4O3)sc2C1 (stereo not drawn)	63
CC(=O)c1cccc(NC(=S)NC(=O)c2ccc(Br)cc2)c1	-143*
CCCCSc1nnc(-c2ccc(C)cc2)n1C	-109*
CCOc1cc(N(CC)CC)ccc1/C=C(/C#N)c1nc2ccccc2[nH]1	-107*
O=C(Oc1ccc2ccc(O)cc2c1)c1ccccc1Cl	-128*
COCCn1c(C)cc(C(=O)CSc2ccc3ccccc3n2)c1C	-141*
CC(=O)c1c(C)[nH]c(C(=O)Nc2ccc3c(c2)OCCO3)c1C	-144*
O=C(Nc1ccccc1)Nc1ccc2nnsc2c1	-145*
N#CCn1cc(/C=N/NC(=O)c2cc3c(ccc4ccccc43)o2)c2ccccc21	-112*
COc1ccc(Cl)cc1NC(=O)C1COc2ccccc2O1 (stereo not drawn)	-65*
O=C(/C=C/c1ccc2c(c1)OCO2)c1ccc[nH]1	-279*
Cc1nc2cc(-c3cccs3)[nH]n2c(=O)c1C	-108*
COC(=O)c1c(C)oc2ccc(N(C(=O)c3ccncc3)S(=O)(=O)c3ccc(C)cc3)cc12	110
COCCNC(=S)Nc1ccc(N2CCCCC2)cc1	-173*
CN(/N=C/c1cccnc1)c1cnc2ccccc2n1	-139*
OC(CNCCc1ccccc1)COc1ccc(OCC(O)CNCCc2ccccc2)cc1 (stereo not drawn)	107
O=C(Nc1ccccc1)c1ccc(COc2ccccc2)cc1	-109*
SMILES	aSyn 5UTR act
CC(C)(C)C(=O)/C=C(N)/C=C/c1ccccc1	-76*
CNC[C@@H](Cc1ccccc1)NC[C@@H](CC1CCCCC1)NCCCc1ccccc1	125
Clc1cc(Cl)c2nc(N3CCCC3)sc2c1	-103*
CC(C)c1ccc(CNc2ncccn2)cc1	-128*
Nc1ccc(-c2nc3ccc(C(=O)O)cc3s2)cc1	95
COc1ccc(-c2nc(NC(=O)Cn3c(=O)oc4ccccc43)sc2C)cc1	-70*
C/C(=N\Nc1nc(-c2ccc(C)cc2C)cs1)c1cc2ccccc2oc1=O	-72*
COc1ccc(-n2ncc3c(NCCCN4CCOCC4)ncnc32)cc1	-120*
COc1ccccc1NC(=O)COc1ccc(CO)cc1Cl	-151*
Cc1ccsc1/C=N/NC(=O)c1cc(-c2ccncc2)nc2ccccc12	67
CCCOc1ccc(-c2csc3nc[nH]c(=O)c23)cc1	-159*
CCOc1ccc(NC(=S)Nc2cc(OC)c(Cl)cc2OC)cc1	-90*
CCS(=O)(=O)Nc1cccc(-c2nc3cccnc3s2)c1C	-99*
Clc1ccc2oc(-c3ccccc3)nc2c1	-151*
COc1ccc(S(=O)(=O)N2c3ccc(F)cc3CCC2C)cc1 (stereo not drawn)	112
CCc1ccc(-c2nc(C(N)=O)c3[nH]c(=O)n(-c4ccccc4OC)c3n2)cc1	82
COc1ccc(C(=O)Nc2cnc3ccccn3c2=O)cc1	-169*
Cc1cc(O)cc2c1C(=O)/C(=C/c1ccco1)O2	-116*
COc1cc(/C=N/NC(=O)c2cc(C)oc2C)ccc1OCc1ccccc1	-102*
Oc1ccc(/C=C/c2ccc3cccc(O)c3n2)cc1Br	-200*
O=C(CSCC(=O)N1CCCc2ccccc21)Nc1nc(-c2ccccc2)cs1	-100*
Cc1ccc(/C=N/N2CCN(c3ccccn3)CC2)o1	-80*
N=C1C(c2nc3ccccc3[nH]2)=C(O)CN1C1CCCCC1	-116*
COc1ccc(NC(=O)c2cc3ccc(O)cc3o/c2=N\O)cc1	-155*
CCN1CCN(Cc2ccc(NC(=O)Nc3ccccc3OC)cc2)CC1	-141*
SMILES	aSyn 5UTR act
COC(=O)c1ccc(-c2nc3ccc(C)cc3o2)cc1	-77*
CCCNC(=O)c1ccc2c(=O)c(O)c(-c3ccc(F)cc3)[nH]c2c1	81
NNc1nc2c(F)cc(F)cc2s1	-164*
c1ccc(N/N=C2\CCCc3ccccc32)nc1	-75*
COc1cc(OC)cc(-c2cc3nc(C)c(CCC(=O)NCc4ccccc4)c(C)n3n2)c1	75
Cn1nnc2cc(C(=O)Nc3ccc(Cl)cc3)ccc21	-117*
N#C/C(=C\c1cn(Cc2cccc(F)c2)c2ccccc12)C(=O)NCc1ccco1	65
Cc1[nH]n(-c2ccccc2)c(=O)c1N=Nc1ccc2c(c1)OCO2	-214*
O=C1CCCN1CCC(=O)N1CCCC(CO)(Cc2ccccc2)C1 (stereo not drawn)	-98*
CN(C)c1ccc(CNc2ccc3c(c2)ncn3C(C)(C)C)cc1	-62*
O=C(Nc1ccc(Cl)cc1)c1ccc2snnc2c1	-149*
Cc1nn(Cc2cccc(F)c2)c(C)c1NC(=O)c1ccc(COc2ccccc2Cl)cc1	69
Nc1c(C(=O)Nc2ccccc2)sc2ncc([N+](=O)[O-])cc12	-63*
CC1CCC(=O)N(CCOc2ccccc2)CC1 (stereo not drawn)	-80*
COc1cc(/C=N/n2cnnc2)ccc1OCc1ccc(C)cc1	-100*

Screening data (PubChem BioAssay)
